HT1080-NT tox – kills 2HG-producing HT-1080-NT fibrosarcoma cells | HT-1080-NT fibrosarcoma viability, CellTiter-Glo ATP luminescence, 48 h | Potency, µM (doses to about 46.1 µM), without a hit: top-dose activity, negative = less viability, usual class: cytotoxic | 360,000 compounds, 1.6% hits;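 also: NT is the 2HG producing partner of a matched IDH1 knockdown line; 0% = DMSO-treated cells and -100% = media-only wells without cells; nearly all actives have a fitted effect of over 55% in size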
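Viability by CellTiter-Glo luminescence after 48 h compound exposure at 37C of HT-1080-NT cells (750/well, RPMI, 5% FBS). % activity scaled between DMSO wells and medium-only wells, then curve-fitted and categorized by curve class.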
TDP1 cell CPT – DT40-hTDP1 cell growth loss with CPT. chicken DT40 Tdp1-/-;hTDP1 cells + 20 nM CPT, ATP luminescence, 48 h. Potency, µM (doses to about 46.2 µM), for inactives: at the top dose activity change, negative = growth inhibition, most hits filed as inhibitors. 420,000 compounds, 12% hits. AID 686979; also: nearly all actives have a fitted effect of over 55% in size
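Chicken DT40 Tdp1-/- cells complemented with human TDP1, 400 cells/well, exposed to compounds plus 20 nM camptothecin for at least 48 h at 37 C; viability read as ATP content by CellTiter-Glo luminescence.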
TDP1 cell noCPT – qHTS for Inhibitors of human tyrosyl-DNA phosphodiesterase 1 (TDP1): qHTS in cells in absence of CPT; DT40 Tdp1-/- hTDP1 cells, no CPT, ATP luminescence, 48 h; Potency, µM (series often up to 46.2 µM), for the others: at the highest dose activity change, negative = growth inhibition, hits mostly inhibitors; 420,000 compounds, 15% hits; AID 686978, 2013; also: nearly all actives have a fitted effect of over 55% in size
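Seeded 400 DT40-hTDP1 cells/well (vehicle DMSO, no 20 nM CPT); pinned compounds; ≥48 hr at 37 °C; CellTiter-Glo luminescence as viability measure.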
KB-V1 cytotox – KB-V1 MDR subline cytotoxicity | 400,000 compounds, 3.4% hits | KB-V1 MDR cells viability, CellTiter-Glo, 72 h | Potency, µM (titrated, usually from 46.1 µM), actives largely listed as cytotoxic | AID 1347076; also: nearly all actives have a fitted effect of over 60% in size
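In this primary screen, KB-V1 cells overexpressing P-gp are incubated with library compounds (lowest to highest concentration) for 72 h at 37 degrees C before a luminescent ATP viability read.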
HT1080 IDH1KD tx – kills HT-1080 cells with IDH1 knockdown; HT-1080 IDH1 knockdown viability, ATP luminescence, 48 h; Potency, µM (top dose mostly 46.1 µM), for inactives: at the top dose activity, negative = toxicity, usual class: cytotoxic; 360,000 compounds, 2% hits; AID 686971;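 also: 0% = DMSO wells and -100% = cell-free medium wells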
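Viability of IDH1-knockdown HT-1080 fibrosarcoma cells was assessed by CellTiter-Glo after 48 h at 37 °C with titrated compound; concentration-effect curves were classified by fit quality and response size.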
KB-3-1 cytotox – kills parental KB-3-1 adenocarcinoma cells; 400,000 compounds, 1.4% hits; Potency, µM (doses to about 46.1 µM), hits mostly cytotoxic; AID 1347075; KB-3-1 viability, CellTiter-Glo ATP luminescence, 72 h; also: nearly all actives have a fitted effect of over 60% in size
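Screening of KB-3-1 cells (DMEM, 10% FBS, phenol-red free) ran from lowest to highest compound concentration; after 72 h at 37 °C viability was read luminescently and curves fitted.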
The depositor's hits bear a star; i = inactive; ? = inconclusive; . = not tested or not shown; [ ] = another dose, or the depositor's remark. In the library only some 19% were active in any assay of this set; here they are far more common. Calls follow the shape of the dose curve; as a rule, active = well fitted curve in the direction sought with a large enough effect; inconclusive = small, poorly fitted or top-dose-only effect, or another doubt; inactive = no such curve, though single readings can be large; an effect the other way counts as inactive or inconclusive. Unless noted, % is scaled to controls: 0 for no effect and ±100 for the full control effect; potency is read from the fitted curve at half-maximal effect.

SMILES | HT1080-NT tox | TDP1 cell CPT | TDP1 cell noCPT | KB-V1 cytotox | HT1080 IDH1KD tx | KB-3-1 cytotox
CCOC(=O)C1CCCN(C(=O)c2ccc3ccccc3c2)CC1 (configuration not stated) | -1.5% | ? | ? | i | 5.5% | i
COc1ccc(CNC(=O)c2cc3sccc3n2C)cc1 | . | 2.1% | -29.9% | . | . | .
COc1ccccc1C1(CC(=O)Nc2nccs2)CCOC(C(C)C)C1 (configuration not stated) | ? | 5.17µM* | 4.61µM* | ? | ? | i
CC1(C)N=C(SCC(=O)Nc2ccc(Cl)cc2)C(c2ccccc2)=N1 | -3.3% | ? | ? | ? | -16.5% | i
O=C(Nc1ccc2ccccc2c1)Nc1nnc(C2CCCCC2)s1 | . | . | . | ? | . | i
Cc1nc2ccccc2n1C(c1cccnc1)c1nc2ccccc2[nH]1 (configuration not stated) | 1.2% | 13.2% | -7.2% | i | 3.6% | i
CCCn1c2ccccc2c2cnn(CC(=O)NCCc3ccc(OCC)cc3)c(=O)c21 | . | ? | 23.1µM* | i | . | i
NNc1nc2sc3c(c2c(=O)n1-c1ccccc1)CCCC3 | -11.8% | 18.4µM* | ? | i | -26.0% | ?
O=C(CN1c2cccc3cccc(c23)S1(=O)=O)Nc1cccc(S(=O)(=O)N2CCOCC2)c1 | 9.0% | 6.2% | ? | 18.4µM* | 14.4% | i
Clc1ccc(C2=Nn3c(Cn4nnc5ccccc54)nnc3SC2)cc1 | -17.8% | -27.2% | -25.9% | ? | -13.5% | i
Cc1cccc(C(=O)NCc2nc(-c3cccc(NC(=O)c4ccoc4C)c3)oc2C)n1 | . | 2.1%[9.04 µM] | 13µM* | . | . | .
Cc1ccc(S(=O)(=O)N2CCOCC2)cc1C(=O)N(C)CCOc1ccc(Cl)cc1 | ? | ? | 16.4µM* | ? | -21.9% | ?
Cc1ccc(Cl)cc1Nc1nc(-c2sc(NC(=O)c3ccco3)nc2C)cs1 | ? | ? | ? | ? | ? | 20.6µM*
CCc1ccc(CNC(=O)c2ccc(NC(=O)C3=CSCCO3)cc2)cc1 | ? | -1.6% | -2.4% | i | -10.8% | i
C[C@H]1CN=C(Nc2ccccc2)N1CCC1CCCC1 | 1.0% | ? | 23.1µM* | i | -2.1% | i
O=C(C1COc2ccccc2O1)N(Cc1cccnc1)c1nc2ccc(Cl)cc2s1 (configuration not stated) | . | -2.9% | -10.4% | . | . | .
CN(Cc1ccccc1)c1ccc(-c2nc(-c3ccccn3)no2)cc1[N+](=O)[O-] | . | ? | 18.4µM* | ? | . | ?
CCC(=O)Nc1ccc(-c2nc3ncccc3o2)cc1C | . | 1.5% | -4.5% | i | . | i
Cc1cccc(-c2ccc(O)cc2CN2CCN(c3ncc(Cc4ccccc4)cn3)CC2)c1 | ? | ? | 20.6µM* | ? | ? | i
COc1ccc(NC(=O)COc2nsnc2N2CCOCC2)c(OC)c1 | 2.6% | -25.8% | -10.4% | i | 2.4% | i
COc1ccc(NC(=O)NCc2cccnc2)c(OC)c1 | -1.2% | 0.2% | 1.7% | i | 4.8% | i
Cc1cccc(COCC(CC(C)C)N2CCN(C(=O)c3ccc(C(C)(C)C)cc3)CCC2=O)c1 (configuration not stated) | 0.0% | ? | 18.4µM* | ? | ? | ?
CC(C)=CCC/C(C)=C/CNC(=O)C[C@H]1C[C@H](C(=O)N2CCOCC2)[C@@]2(CCC3CCCC3)c3[nH]c4cc(-c5ccco5)ccc4c3CCN2C1=O | -13.2% | 18.4µM* | ? | i | -13.0% | ?
Cc1ccc(NC(=O)c2nc(S(C)(=O)=O)ncc2N(Cc2ccc(C(C)(C)C)cc2)Cc2ccco2)cc1C | . | ? | ? | i | . | i

Source: PubChem BioAssay
